Reference: PubChem BioAssay (NCATS)
Records with an inconclusive call do not appear.

Test: qHTS drug screen for cell cycle checkpoint inhibitors in PARPi-resistant BRCA-mutant ovarian cancer cell lines. (AID 1963452)
Conditions: PEO1/OlaR viability, CellTiter-Glo luminescence, 96 h; measured here: PEO4 Z-AUC; stronger effect = lower value
Procedure, shortened: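 PEO1, PEO4 and PEO1/OlaR ovarian cancer cells, 600 per well, exposed 96 h at 37C to a dilution series. Viability read by CellTiter-Glo luminescence, normalized to DMSO and empty wells; activity summarized as Z-AUC.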

Row | Structure (SMILES) | Z-AUC
1 | CO[C@@H](C(=O)N1Cc2[nH]nc(NC(=O)c3ccc(N4CCN(C)CC4)cc3)c2C1)c1ccccc1 | -0.117
2 | CCS(=O)(=O)N1CC(CC#N)(n2cc(-c3ncnc4[nH]ccc34)cn2)C1 | 0.44
3 | CC(C)C(=O)Nc1ncc(-c2cc(C(F)F)nn2-c2c(Cl)cccc2Cl)s1 | 0.42
4 | c1ccc2c(Cc3c[nH]c4ccccc34)c[nH]c2c1 | -0.359
5 | CC(C)(C)Cn1c(N)nc2ccc(-c3[nH]c(C(C)(C)C)nc3-c3ccc(F)cc3)nc21 | -1.15
6 | NC(=O)c1ccc2nc(-c3ccc(Oc4ccc(Cl)cc4)cc3)[nH]c2c1 | -1.18
7 | O=c1cc(-c2cccc3c2Sc2ccccc2S3)oc(N2CCOCC2)c1 | 0.875
8 | Cc1ccc(/C=N/NC(=O)c2ccccc2Oc2ccccc2)o1 | 0.656
9 | Clc1ccc(CCC(Cn2ccnc2)Sc2c(Cl)cccc2Cl)cc1 (configuration not stated) | 0.874
10 | CCNc1cc(NC2CCC(O)CC2)nc(Nc2ccc3c(ccn3Cc3ccccc3)c2)n1 (configuration not stated) | 0.72
11 | C[N+](C)(C)CC(=O)O | -0.678
12 | COc1ccc(-c2nc(N3CCOCC3)c3sc(CN(C)c4ncc(C(=O)NO)cn4)cc3n2)cn1 | -1.69
13 | Nc1ncnc2c1nc(Cl)n2[C@@H]1O[C@H](CO)[C@@H](O)[C@@H]1O | -0.377
14 | Cc1ccc(F)c(NC(=O)Nc2ccc(-c3cccc4[nH]nc(N)c34)cc2)c1 | 1.16
15 | N[C@H](CSC(c1ccccc1)(c1ccccc1)c1ccccc1)C(=O)O | 0.85
16 | Cc1ccccc1C(C(=O)NC1CCCCC1)N(C(=O)Cn1ccnc1C)c1cccc(F)c1 (configuration not stated) | 0.654
17 | COc1cc2ncnc(-n3nc(-c4ccccn4)nc3N)c2cc1OC | 0.697
18 | O=C(NC1CCOCC1)c1ccc(-c2cc(-c3cn[nH]c3-c3ccccn3)ccn2)cc1 | 0.929
19 | CCn1c(C(=O)N(C2CC2)C2CC2)cc2c3c(ncn3C)c(Nc3cc(C)n(C)n3)nc21 | 1.3
20 | O=c1c(O)c(-c2ccc(O)cc2)oc2cc(O)cc(O)c12 | 1.73
21 | CN(C)Cc1ccc(-c2nc3cccc4c3n2CCNC4=O)cc1 | 0.475
22 | O=c1cc(N2CCOCC2)oc2c(-c3cccc4c3sc3ccccc34)cccc12 | 0.0636
23 | Cc1cnc(C(=O)O)c[n+]1[O-] | -0.6
24 | O=C(Nc1cccc(Br)c1)c1cccc(S(=O)(=O)N2CCCCCC2)c1 | -0.0385
25 | CC(C)(Cc1ccc2ccccc2c1)NC[C@@H](O)COc1cccc(Cl)c1C#N | 0.976
26 | O=C(Nc1ccccc1Br)N[C@@H]1CCN(c2ccc(C(F)(F)F)cn2)C1 | 0.446
27 | Clc1cc(Cl)cc(CNc2ncncc2-c2ccc3c(c2)OCO3)c1 | -0.467

Test: qHTS for identification of novel therapeutic agents for treatment of microphthalmiaassociated transcription factor (MiT) renal cell carcinoma (RCC) (AID 1963991)
Conditions: TFE3-RCC UOK109 viability, CellTiter-Glo, 48 h; measured here: UOK109 Z-AUC; stronger effect = lower value
Procedure, shortened: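 Viability of three TFE3-fusion renal carcinoma lines measured by CellTiter-Glo after 48 h treatment with each of 1912 compounds at 11 concentrations. Responses scaled between DMSO (100%) and empty wells (0%) before curve fitting.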

Row | Structure (SMILES) | z-score
28 | Nc1ncnc2c1ncn2[C@@H]1O[C@H](CO)C[C@@H]1O | 0.12
29 | COc1ccc(-c2nc(N3CCOCC3)c3sc(CN(C)c4ncc(C(=O)NO)cn4)cc3n2)cn1 | -3.18
30 | Cc1ccccc1C(C(=O)NC1CCCCC1)N(C(=O)Cn1ccnc1C)c1cccc(F)c1 (configuration not stated) | 0.6
31 | O=C(NC1CCOCC1)c1ccc(-c2cc(-c3cn[nH]c3-c3ccccn3)ccn2)cc1 | 0.905
32 | Cc1cnc(C(=O)O)c[n+]1[O-] | 1.58

Same assay, conditions: TFE3-RCC viability, CellTiter-Glo, 48 h; measured here: UOK124 Z-AUC; stronger effect = lower value

Row | Structure (SMILES) | z-score
33 | Nc1ncnc2c1ncn2[C@@H]1O[C@H](CO)C[C@@H]1O | 0.223
34 | COc1ccc(-c2nc(N3CCOCC3)c3sc(CN(C)c4ncc(C(=O)NO)cn4)cc3n2)cn1 | -4.67
35 | Cc1ccccc1C(C(=O)NC1CCCCC1)N(C(=O)Cn1ccnc1C)c1cccc(F)c1 (configuration not stated) | 0.139
36 | O=C(NC1CCOCC1)c1ccc(-c2cc(-c3cn[nH]c3-c3ccccn3)ccn2)cc1 | 1.11
37 | Cc1cnc(C(=O)O)c[n+]1[O-] | 0.716

Same assay, conditions: TFE3-RCC viability, CellTiter-Glo, 48 h; measured here: UOK145 Z-AUC; stronger effect = lower value

Row | Structure (SMILES) | z-score
38 | Nc1ncnc2c1ncn2[C@@H]1O[C@H](CO)C[C@@H]1O | 0.00458
39 | COc1ccc(-c2nc(N3CCOCC3)c3sc(CN(C)c4ncc(C(=O)NO)cn4)cc3n2)cn1 | -3.65
40 | Cc1ccccc1C(C(=O)NC1CCCCC1)N(C(=O)Cn1ccnc1C)c1cccc(F)c1 (configuration not stated) | 0.682
41 | O=C(NC1CCOCC1)c1ccc(-c2cc(-c3cn[nH]c3-c3ccccn3)ccn2)cc1 | 0.561
42 | Cc1cnc(C(=O)O)c[n+]1[O-] | 0.578
